Experimental data: PMC12864922, “TDP-43 directly inhibits mRNA accumulation in neurites through modulation of mRNA stability”
In all, about 9,900 sequences were measured (“r (bound/input frequency ratio)”: median about 0.7, highest 2% from about 6.5 on). What follows is part of a selection rich in the highest values, with near analogues and random picks from the rest.

B1: ENSMUSG00000031028.526|Tub (ssRNA)
RNA: GGGAGUUCUACAGUCCGACGAUCGCUUCGAUAUCCGCAUGCUACUUUCUCUUUUAUGGAAAUGGCAGGUCUAUUUGCCUCAAACGUUAUGUAGAAGUAGUUCUAAGUUUAACAAGCAAUAGAGAUGACUGCUUAGCUAGGAUCUGCAGGGAGCUCUGCUCUGCAAGCACAACACCUGUCUCAUAGAUGGACAGCCUGGUUUCCCUUCUCAGCAGUCCUGGCCUCCCCUUCUCUGUAUUCCUUGCCCCAGCUACGAUAUCCUCAUGGGAUUUCAGGAUGCCAGGUGCCAUCAAAGCAUGCUUUUCUCUUGCGGUCGCACUAGUGUGGAAUUCUCGGGUGUCAAGG
B2: ENSMUSG00000061578.913|Ksr2|118:122 (ssRNA)
RNA: GGGAGUUCUACAGUCCGACGAUCGCUUCGAUAUCCGCAUGCUACAGAGACAGAUUUCCCAGAAUCCCUGGGCCACUUCUCAAUUCUACCCAUGACAGACAUGUCCCAUCCAUGAGCCCAGAUAGUCAAAGACUUCAGCACAAGGGUGUUUAGAGUAGGCACACACGAAGUAUCAAUAAGGUUAUUGAGAUGAGGAUUUAGAAAGAUCCAUGUAUAAAAGGUCUAGAAGGAUGAAGAUCUAAAACAAGAAGACUGCAUGUUAACGCUCCUGCCACUGUUGCCCCUUCCUUUACCCUUGGCAGACCUCUUGCGGUCGCACUAGUGUGGAAUUCUCGGGUGUCAAGG
B3: ENSMUSG00000043670.121|Diras1 (ssRNA)
RNA: GGGAGUUCUACAGUCCGACGAUCGCUUCGAUAUCCGCAUGCUAUGUCUGCACACCAGGGUGGAUGGGCCCGAGGGCUGGGCCUCAGGCACCAGGCAAUAAACACAGGGCCUGCAGCAAUGCCCUGGCCACCCCGAGUACCACCUCUGGAAUAGCAGACGCCCACAGCACAAGCCCAGGACUGUCCCUUCAGGGGAGGCACACUGGAACCCUGAACUUGGAGUGUGGAGUGGCUGCCUGGACACUGCCCACCUGGACACCAGCCUUCUGCUGAGAUAGAGACCUUGGCACAGUGGCACCUCGACCUCUUGCGGUCGCACUAGUGUGGAAUUCUCGGGUGUCAAGG
B4: ENSMUSG00000042529.380|Kcnj12 (ssRNA)
RNA: GGGAGUUCUACAGUCCGACGAUCGCUUCGAUAUCCGCAUGCUAUUUAAAUUUGGGUAAGGUGGGUUUCAUGCUCACCAACCUGAACUGGUCAGGCUGGAUGCUGGCCACAGACAUGAUCAGUCCGACUUGAGUCCCUGCCCUGCCCUGGUUAUGCAGGCUGUACGACGCAGUGUGCAUCAGUCUGAGGAGUCUGGUGGUAAGUAAGCCUCUGCAGCAGACCCUGUCGGAGGCCAUGGGGGCGUGUGUGUGUGUGUGUGUGUGUGUGUGUGUGUGUGUGUGUGUGUGUGUGUGUGAACAUGUGUCUCUUGCGGUCGCACUAGUGUGGAAUUCUCGGGUGUCAAGG
B5: ENSMUSG00000061578.1090|Ksr2 (ssRNA)
RNA: GGGAGUUCUACAGUCCGACGAUCGCUUCGAUAUCCGCAUGCUAAGCAGCCAACCAUGAAAAUAGAGGUUUGUAAUGUACAGAAGGCUGGGGGAGCUUUCAGGGGUGUGGCCAGUUAUGUACAGAUGUGAAGCUGAGGUCUGAAGGAAAUGGAGGAAGUAGGAAGAUCAGACUGGUUGAAUUAGAAGUCUGUCACUCUAGGUGCUAAGUGACCUUGGACCCAGUCAGUUCUUGGAUUUCUGUUGUAGCCCAGGCUAGCCUCGAACCCUUGAUCCUCCUGUUCCUGGUAGAGAAACAGCCACUAACUCUUGCGGUCGCACUAGUGUGGAAUUCUCGGGUGUCAAGG
B6: ENSMUSG00000042529.382|Kcnj12 (ssRNA)
RNA: GGGAGUUCUACAGUCCGACGAUCGCUUCGAUAUCCGCAUGCUAUAAGGUGGGUUUCAUGCUCACCAACCUGAACUGGUCAGGCUGGAUGCUGGCCACAGACAUGAUCAGUCCGACUUGAGUCCCUGCCCUGCCCUGGUUAUGCAGGCUGUACGACGCAGUGUGCAUCAGUCUGAGGAGUCUGGUGGUAAGUAAGCCUCUGCAGCAGACCCUGUCGGAGGCCAUGGGGGCGUGUGUGUGUGUGUGUGUGUGUGUGUGUGUGUGUGUGUGUGUGUGUGUGUGUGAACAUGUGUGAGGGUGUGGAGCUCUUGCGGUCGCACUAGUGUGGAAUUCUCGGGUGUCAAGG
B7: ENSMUSG00000042529.385|Kcnj12 (ssRNA)
RNA: GGGAGUUCUACAGUCCGACGAUCGCUUCGAUAUCCGCAUGCUACACCAACCUGAACUGGUCAGGCUGGAUGCUGGCCACAGACAUGAUCAGUCCGACUUGAGUCCCUGCCCUGCCCUGGUUAUGCAGGCUGUACGACGCAGUGUGCAUCAGUCUGAGGAGUCUGGUGGUAAGUAAGCCUCUGCAGCAGACCCUGUCGGAGGCCAUGGGGGCGUGUGUGUGUGUGUGUGUGUGUGUGUGUGUGUGUGUGUGUGUGUGUGUGUGUGAACAUGUGUGAGGGUGUGGAGGUCCCAGGGUGUGUGUAUCUCUUGCGGUCGCACUAGUGUGGAAUUCUCGGGUGUCAAGG
B8: ENSMUSG00000061578.23|Ksr2 (ssRNA)
RNA: GGGAGUUCUACAGUCCGACGAUCGCUUCGAUAUCCGCAUGCUAGUGAUGACGUCACAGAGGCUGUCCACACCUUCGACUUGUACCCCGUUACUCAGGCACGAUCAGGGACCACUCAACUAGGACCAAACUGGGCCAGAGAGGGUCCCAUGUGUGGUGUGAAGGAGCCACAGACUGAGCACACCACCUCGGACUGUGGAGACCAAGACACAUGCCCAGUGGGCAGACUCAGACUCACACGCUGGACCAGUGUGUGCGCAUGUGUCUACACAUGGACAGGGCCAACUGCUAUCCUUCUGCCUGGACUCUUGCGGUCGCACUAGUGUGGAAUUCUCGGGUGUCAAGG
B9: ENSMUSG00000042529.381|Kcnj12 (ssRNA)
RNA: GGGAGUUCUACAGUCCGACGAUCGCUUCGAUAUCCGCAUGCUAUUUGGGUAAGGUGGGUUUCAUGCUCACCAACCUGAACUGGUCAGGCUGGAUGCUGGCCACAGACAUGAUCAGUCCGACUUGAGUCCCUGCCCUGCCCUGGUUAUGCAGGCUGUACGACGCAGUGUGCAUCAGUCUGAGGAGUCUGGUGGUAAGUAAGCCUCUGCAGCAGACCCUGUCGGAGGCCAUGGGGGCGUGUGUGUGUGUGUGUGUGUGUGUGUGUGUGUGUGUGUGUGUGUGUGUGUGUGAACAUGUGUGAGGGUCUCUUGCGGUCGCACUAGUGUGGAAUUCUCGGGUGUCAAGG
B10: ENSMUSG00000061578.39|Ksr2 (ssRNA)
RNA: GGGAGUUCUACAGUCCGACGAUCGCUUCGAUAUCCGCAUGCUAAGGGUCCCAUGUGUGGUGUGAAGGAGCCACAGACUGAGCACACCACCUCGGACUGUGGAGACCAAGACACAUGCCCAGUGGGCAGACUCAGACUCACACGCUGGACCAGUGUGUGCGCAUGUGUCUACACAUGGACAGGGCCAACUGCUAUCCUUCUGCCUGGACGAGCCAGCUGUGGAGUGUCCCAGCUGUGCUAUCCUGGAACACAGAACCAGGAUGGAACCAGAAACAAUACACCUGCUCCGUUGUCAAGGCUUCUACUCUUGCGGUCGCACUAGUGUGGAAUUCUCGGGUGUCAAGG
B11: ENSMUSG00000042529.383|Kcnj12 (ssRNA)
RNA: GGGAGUUCUACAGUCCGACGAUCGCUUCGAUAUCCGCAUGCUAGGGUUUCAUGCUCACCAACCUGAACUGGUCAGGCUGGAUGCUGGCCACAGACAUGAUCAGUCCGACUUGAGUCCCUGCCCUGCCCUGGUUAUGCAGGCUGUACGACGCAGUGUGCAUCAGUCUGAGGAGUCUGGUGGUAAGUAAGCCUCUGCAGCAGACCCUGUCGGAGGCCAUGGGGGCGUGUGUGUGUGUGUGUGUGUGUGUGUGUGUGUGUGUGUGUGUGUGUGUGUGUGAACAUGUGUGAGGGUGUGGAGGUCCCACUCUUGCGGUCGCACUAGUGUGGAAUUCUCGGGUGUCAAGG
B12: ENSMUSG00000043670.183|Diras1|29:33;126:130;160:164;174:183;189:196;229:233 (ssRNA)
RNA: GGGAGUUCUACAGUCCGACGAUCGCUUCGAUAUCCGCAUGCUAGACAGAAUCUGAGCCUCUUUGCUGGUCAACACAACUCUGGAGACUGUCCCCCAUGUCUGCCCUGAGUUACGGAGCCCCUGUGGUAUCUGCGAGACUGUCCAGGAGACUUGAGUGGCUCCUGGGCCACACACCCACCCAGAUGAGGGUGACUUAGAAUUCACACAUUAUGUGCCACACACACACGAUGGCACACACACUGUCUUGGGAUGGGGUGUUCUUGCACCACUUACACAUCUUAGUGAGACCACAGUGUAAGUGGCCUCUUGCGGUCGCACUAGUGUGGAAUUCUCGGGUGUCAAGG
B13: ENSMUSG00000042529.384|Kcnj12 (ssRNA)
RNA: GGGAGUUCUACAGUCCGACGAUCGCUUCGAUAUCCGCAUGCUACAUGCUCACCAACCUGAACUGGUCAGGCUGGAUGCUGGCCACAGACAUGAUCAGUCCGACUUGAGUCCCUGCCCUGCCCUGGUUAUGCAGGCUGUACGACGCAGUGUGCAUCAGUCUGAGGAGUCUGGUGGUAAGUAAGCCUCUGCAGCAGACCCUGUCGGAGGCCAUGGGGGCGUGUGUGUGUGUGUGUGUGUGUGUGUGUGUGUGUGUGUGUGUGUGUGUGUGUGAACAUGUGUGAGGGUGUGGAGGUCCCAGGGUGUCUCUUGCGGUCGCACUAGUGUGGAAUUCUCGGGUGUCAAGG
B14: ENSMUSG00000031028.210|Tub (ssRNA)
RNA: GGGAGUUCUACAGUCCGACGAUCGCUUCGAUAUCCGCAUGCUAAAUGUAUAAGGUUGGAAACCUUUCAGUAGGGAAUCAGGCAGUUCCCUGUUGAAAGUUGUCUGAGUUUUUGCACACCAUUCUGAUCUGAUGUGGCCUGUGCCUGGCUCCUCUAUGAGGACUUCGAGCUGUGCACAGACCUUAGCAGGACCACUGCACACUUUGUGUCUGUGUGACAGGCAGCCCAAGGGUUCUGGGGCUGGGCUUGGACACGCCCUCCAUUGGGAUGGCACCACUCAUCUGGUGGGCUUGGGAACUCCAAGCUCUUGCGGUCGCACUAGUGUGGAAUUCUCGGGUGUCAAGG

Each binder was assayed against TDP-43 (Homo sapiens, UniProt Q13148 1-414) (assay: RNA Bind-n-Seq with designed 260-mer pool; 25 mM Tris-HCl, 150 mM KCl, 3 mM MgCl2, BSA (printed 500 mg/mL), 20 units/mL SUPERase IN; pH not stated; 500 nM RNA pool, 1 h, 4 C; TDP-43 5, 50, 500 nM; high values mean tight binding). Conditions: protein: recombinant; tags: SBP (GST cleaved off with PreScission; pGEX-GST-SBP).
Method in brief: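 Binding (R) is the ratio of each oligo's mapped-read-normalized abundance in the bound fraction to its abundance in the input. To obtain it, SBP-tagged recombinant TDP-43 (5, 50 or 500 nM) on streptavidin beads was incubated with 500 nM of an in vitro-transcribed 260-nt 3′ UTR oligo pool for 1 h at 4 °C in 25 mM Tris-HCl, 150 mM KCl, 3 mM MgCl2, BSA and SUPERase IN. The RNA retained after washing was released with biotin, then reverse transcribed, amplified by PCR and sequenced.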

Chain of TDP-43 (Q13148 whole entry): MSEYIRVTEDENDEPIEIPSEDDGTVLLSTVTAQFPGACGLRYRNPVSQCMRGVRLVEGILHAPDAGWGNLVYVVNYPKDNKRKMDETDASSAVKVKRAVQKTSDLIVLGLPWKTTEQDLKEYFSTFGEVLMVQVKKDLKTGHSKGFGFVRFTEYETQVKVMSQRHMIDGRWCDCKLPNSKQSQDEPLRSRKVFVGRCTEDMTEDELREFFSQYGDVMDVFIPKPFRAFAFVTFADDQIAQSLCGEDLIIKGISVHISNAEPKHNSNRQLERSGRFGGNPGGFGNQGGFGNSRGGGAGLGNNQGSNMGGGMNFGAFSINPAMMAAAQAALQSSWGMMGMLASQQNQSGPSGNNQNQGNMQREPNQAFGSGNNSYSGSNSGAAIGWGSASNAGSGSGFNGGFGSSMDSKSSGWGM

Binder | binding signal
B1 | 0.219 R (bound/input frequency ratio)
B2 | 0.457 R (bound/input frequency ratio)
B3 | 0.914 R (bound/input frequency ratio)
B4 | 7.35 R (bound/input frequency ratio)
B5 | 1.34 R (bound/input frequency ratio)
B6 | 6.14 R (bound/input frequency ratio)
B7 | 7.81 R (bound/input frequency ratio)
B8 | 0.299 R (bound/input frequency ratio)
B9 | 6.18 R (bound/input frequency ratio)
B10 | 0.764 R (bound/input frequency ratio)
B11 | 8.12 R (bound/input frequency ratio)
B12 | 0.711 R (bound/input frequency ratio)
B13 | 7.66 R (bound/input frequency ratio)
B14 | 2.94 R (bound/input frequency ratio)
